Screen size: about 650,000 compounds; about 5,900 (0.91%) were called active. No stated cut-off is given here; in the data, active means inhibition above about 50%; inactive means the rest. Only a selection was taken, and actives are over-represented in it overall.
molecular target: Microphthalmia-associated transcription factor (Homo sapiens) (UniProt O75030); assay: MITF inhibitors, primary screen, biochemical, AlphaScreen, human (AID 1259374); settings: AlphaScreen MITF homodimerization, bead proximity signal; at 2.6 µM; stronger effect = higher value;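 further: 0% = vehicle wells with protein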
Sequence (O75030 whole entry, looked up): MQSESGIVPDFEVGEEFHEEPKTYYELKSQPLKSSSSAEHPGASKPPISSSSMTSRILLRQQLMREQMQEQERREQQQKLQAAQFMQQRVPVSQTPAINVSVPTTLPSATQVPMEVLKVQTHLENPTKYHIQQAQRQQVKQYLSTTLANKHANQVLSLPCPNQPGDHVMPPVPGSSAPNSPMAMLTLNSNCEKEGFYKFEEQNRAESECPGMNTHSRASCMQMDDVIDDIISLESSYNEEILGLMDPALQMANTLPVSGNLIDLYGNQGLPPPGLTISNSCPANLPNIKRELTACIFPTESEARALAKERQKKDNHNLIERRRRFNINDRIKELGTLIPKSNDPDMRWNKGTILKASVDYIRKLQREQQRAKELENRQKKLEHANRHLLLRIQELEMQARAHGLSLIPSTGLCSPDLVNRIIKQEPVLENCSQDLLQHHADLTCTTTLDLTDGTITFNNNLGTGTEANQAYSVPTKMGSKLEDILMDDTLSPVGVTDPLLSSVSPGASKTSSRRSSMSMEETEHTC

Compound | inhibition
Cc1cccc(OCCN2CCNCC2)c1C | 73.1% (active)
CC(=O)Nc1cc(C(=O)NCCN2CCOCC2)cc(-n2ncc3cc(Nc4c(Cl)cccc4Cl)ccc32)c1 | -3% (inactive)
Cc1noc(C)c1-c1cccc(C(=O)NCCCN2CCCC2=O)c1 | 12.4% (inactive)
COc1ccc(/C=C/C(=O)NCc2ccccc2OC)cc1 | -9.24% (inactive)
C=CCc1ccccc1OCCN1CCNCC1 | 26.5% (inactive)
c1ccc(CCc2nnc3n2CCN(Cc2cccnc2)CC3)cc1 | 4.85% (inactive)
COc1ccc(C(=O)N2CCCCO2)cc1OC1CCN(C(C)=O)CC1 | 2.51% (inactive)
CC(C)C(=O)NC(NC(=S)Nc1ccccc1C(=O)O)C(Cl)(Cl)Cl (stereo not drawn) | 9.89% (inactive)
Cc1ccc(C2=NN3C(=N)/C(=C/c4ccc(-c5ccc(C(=O)O)cc5)o4)C(=O)N=C3S2)cc1 | 3.4% (inactive)
CCOC(=O)c1c(NC(=O)C(C)Sc2nnc(CNC(=O)c3ccc(C)c([N+](=O)[O-])c3)n2CCc2ccccc2)sc2c1CCC2 (stereo not drawn) | -9.22% (inactive)
CCOC(=O)c1c(NC(=O)c2ccccc2Br)sc2c1CC(C)(C)NC2(C)C | 3.37% (inactive)
CC1CN(Cc2ccc3ccccc3c2)CC(C)O1 (stereo not drawn) | 1.44% (inactive)
CC(=O)/C=C/c1oc2ccccc2c1-c1ccc(C)o1 | 21.6% (inactive)
Cc1ccc(NC(=O)c2c(N)sc3c2CCCCC3)cc1 | -9.3% (inactive)
O=C(c1ccccc1)N1CCN(Cc2ccc(Cl)cc2)CC1 | 48.9% (inactive)
NC(=O)c1ccccc1NC(=O)CNCc1ccco1 | -15.5% (inactive)
O=S(=O)(c1ccc(Br)cc1Cl)N1CCN(CCc2ccncc2)CC1 | 75.3% (active)
COc1ccc(OCCCC(=O)Oc2ccc(OC)cc2)cc1 | 80.3% (active)
CCOC(=O)C1=C(C)N=c2s/c(=C\c3c[nH]c4ccccc34)c(=O)n2C1c1ccc(OC)c2ccccc12 (stereo not drawn) | 12.2% (inactive)
N#Cc1ccc(-c2cccnc2)nc1SCC(=O)c1ccc(Cl)cc1 | -7.18% (inactive)
Cn1cnnc1SCC(=O)N1CCN(c2ccccc2)CC1 | 1.28% (inactive)
C/C(=N\N=C1\NC(=O)CC(C(=O)Nc2cccc(C(=O)O)c2)S1)c1ccccc1 (stereo not drawn) | 7.7% (inactive)
COc1cccc(/C=N\NC(=O)CN2CCN(C)CC2)c1 | -8.3% (inactive)
CC1=C(C#N)C(=O)NC(=O)/C1=C\c1ccc(-c2cccc(Cl)c2)o1 | -5.17% (inactive)

Compound | inhibition
Cc1ccccc1-n1nc2c(c1NC(=O)C(C)Oc1ccccc1)CSC2 (stereo not drawn) | 10.4% (inactive)
CC(C)CO/N=C1\C[C@@H](O)[C@@H](O)[C@@H]2[C@@H]3C(=O)N(C[C@@H]4CCCO4)C(=O)[C@@H]3CC[C@@H]12 | -23% (inactive)
CC(C)(C)n1nnnc1C(c1ccc(Cl)cc1)N1CCSCC1 (stereo not drawn) | -19.9% (inactive)
CCOC(=O)C(C)Oc1cccc2c(=O)n(CC(=O)Nc3ccc(C)c(Cl)c3)ccc12 (stereo not drawn) | -3.54% (inactive)
CN(C)CCNC(=O)c1ccc(-c2cnc3c(NCc4ccc(F)cc4)nccn23)cc1 | -23.3% (inactive)
Cn1c(=O)oc2cc(S(=O)(=O)N3CCC(C(=O)NC(C)(C)C)CC3)ccc21 | 70.2% (active)
CCOc1ccc(CN2CCCN(C)CC2)cc1 | 60.4% (active)
Cc1ccccc1OCc1nnc(SCC(=O)NC(C)(C)C)n1C | 11.7% (inactive)
COCCN(CCOC)C(=O)CSc1nnc2nc(C)cc(C)n12 | 9.62% (inactive)
CCOc1ccccc1N1CCN(Cc2cc(OC)c(O)c([N+](=O)[O-])c2)CC1 | 55.2% (active)
CC12CCOCC1C2C(=O)Nc1ccc(N=Nc2ccccc2)cc1 (stereo not drawn) | -6.59% (inactive)
COc1cc(CN2CCN(Cc3ccco3)CC2)c([N+](=O)[O-])cc1OC | 84.4% (active)
CCNC(=O)CSc1ccc(C)cc1 | 1.07% (inactive)
CC(C)NC(=O)/C=C/c1cccc([N+](=O)[O-])c1 | -4.32% (inactive)
O=C(NCc1ccccc1)c1ccc2c(c1)nc(SCc1ccc([N+](=O)[O-])cc1)n1c3ccccc3nc21 | 13.9% (inactive)
Cc1ccc(OCCN2CCNCC2)cc1C | 9.7% (inactive)
CCOC(=O)c1cc(-c2ccc(O)c(OC)c2)no1 | -12.8% (inactive)
Cc1cc(OCCCCN2CCOCC2)ccc1C(C)C | 27.1% (inactive)
COc1cc(C(=O)Nc2cnc(NC(=O)c3ccccc3)cc2C)cc(OC)c1OC | 12.9% (inactive)
CCOc1ccc(CN2CCN(C(=O)c3cccc(Cl)c3)CC2)cc1 | 58.5% (active)
O=c1c2ccccc2nc(/C=C\c2ccc(F)c(F)c2)n1-c1ccc(Cl)cc1[N+](=O)[O-] | 1.53% (inactive)
CCN(CC)CCNC(=O)c1sc2ncn(Cc3ccccc3F)c(=O)c2c1C | -7.31% (inactive)
Cc1cc(-c2cnc(N3CCCCC3)nc2C2CCNCC2)on1 | -11% (inactive)
Cn1c(=NC(=O)COc2ccccc2)sc2cc(S(C)(=O)=O)ccc21 | 52.2% (active)

Compound | inhibition
O=C(NCCc1ccc(F)cc1)c1ccc(Br)o1 | -9.44% (inactive)
CSc1ccc(CN2CCN(Cc3cccc(Oc4ccccc4)c3)CC2)cc1 | 52% (active)
COc1ccc2c(c1)CC(C(=O)Nc1ccc(-c3cn[nH]c3)cc1OCCN(C)C)CO2 (stereo not drawn) | 3.86% (inactive)
CC(=O)Oc1ccc(C(=O)N2CCN(Cc3ccc4c(c3)OCO4)CC2)cc1 | -6.96% (inactive)
CCN1CCN(Cc2c(O)ccc3c2O/C(=C\c2cc(OC)ccc2OC)C3=O)CC1 | -14.3% (inactive)
COc1cc(N/N=C(\C)c2ccc([N+](=O)[O-])cc2)ncn1 | 9.19% (inactive)
CS(=O)(=O)N(Cc1ccccc1)c1ccccc1C(=O)N1CCCCCC1 | -12% (inactive)
O=C(c1ccccc1)N1CCN(C2CCCC2)CC1 | 52.8% (active)
O=C(NCCc1ccc(O)cc1)C1CCN(c2ccc(Nc3ccc4ncccc4c3)nn2)CC1 | 14.1% (inactive)
NC(=O)C1CCCN(Cc2cccc(Cl)c2)C1 (stereo not drawn) | 31.1% (inactive)
CC(C)CCCN1CCC(N2CCN(Cc3ccc4c(c3)OCO4)CC2)CCC1=O (stereo not drawn) | -10.8% (inactive)
O=C(CCc1nnc(-c2ccccc2)o1)NC1(c2ccccc2)CC1 | -2.49% (inactive)
CCOC(=O)c1cc2cccnc2nc1C | 12.4% (inactive)
Cc1ccccc1NC(=O)C(=O)N1CCCCC1 | -9.16% (inactive)
CCOC(=O)c1ccc(NC(=O)CCc2c(C)nc3nc(CN)nn3c2C)cc1 | 6.45% (inactive)
CCN(CC)C(=O)C1CCCN(c2cccc(C(=O)NCCOc3ccccc3)c2)C1 (stereo not drawn) | 17.9% (inactive)
COCc1nc2ccccc2n1CCc1noc(-c2cccs2)n1 | 8.99% (inactive)
O=C(NCC(c1cccnc1)N1CCOCC1)c1ccc(F)cc1 (stereo not drawn) | -7.05% (inactive)
CSc1ccccc1N1C(=O)[C@@H]2C[C@H]1CN2C(=O)CCc1ccc2c(c1)OCO2 | -0.38% (inactive)
Cc1ccc(OCC(=O)N/N=C/c2cc(C)ccc2O)cc1 | 15.3% (inactive)
COc1ccccc1C(=O)N1CCN=C1SCc1cccnc1 | -16.8% (inactive)
COc1ccc(NC(=O)CN2CCN(C)CC2)c(OC)c1 | 105% (active)
N#Cc1ccc(OCC(=O)Nc2nc(-c3ccccn3)cs2)cc1 | 64.9% (active)
CC1(C(=O)O)NC(c2cc(Cl)cc(Cl)c2O)C2C(=O)N(c3ccccc3)C(=O)C21 (stereo not drawn) | -2.7% (inactive)

Compound | inhibition
CC(=O)NC1(c2ccccc2)CCN(C(=O)N(c2ccccc2)c2ccccc2)CC1 | -5.46% (inactive)
O=C1NC(c2ccccc2[N+](=O)[O-])C(C(=O)c2cccs2)C(O)(C(F)(F)F)N1 (stereo not drawn) | 58.9% (active)
COc1cc(CN2CCCC(CO)C2)c([N+](=O)[O-])cc1OC (stereo not drawn) | 12.4% (inactive)
C/C(=N\NC(=O)C(O)(c1ccccc1)c1ccccc1)c1ccccc1O | -4.23% (inactive)
O=C(c1ccccc1)N1CCN(CC(O)COc2cccc(Cl)c2)CC1 (stereo not drawn) | -18.1% (inactive)
COc1ccc(C(=O)NCCN2CCN(c3nc4c(C)c(C)ccc4s3)CC2)cc1 | 61.8% (active)
CNC(=O)c1cc(F)ccc1Nc1cc(Nc2ccc(NC(C)=O)cn2)ncc1C(F)(F)F | 1.21% (inactive)
O=C(N/N=C/c1cc(Br)ccc1O)c1cc(-c2cccs2)[nH]n1 | 17.6% (inactive)
Cc1ccc(OCCN2CCNCC2)c(Cl)c1 | 36.1% (inactive)
COc1ccc(CN2CCN(Cc3cccnc3)CC2)cc1OCc1ccccc1 | 75.8% (active)
Cc1ccc2nc3sc(C(=O)Nc4c[nH]c(=O)[nH]c4=O)c(N)c3cc2c1 | 0.86% (inactive)
Cc1ccc(NC(=O)C2C3NC(=S)N(c4ccc(F)cc4)C2(C)Oc2ccc(Br)cc23)c(C)c1 (stereo not drawn) | 8.95% (inactive)
COc1ccc2[nH]c3c(c2c1)CCOC31CCN(C(=O)N[C@@H](C)c2ccccc2)CC1 | -20.6% (inactive)
O=C1CCN(Cc2cccnc2)CCN1Cc1c(F)cc(F)cc1F | 10.8% (inactive)
N#C/C(=C/c1ccc(-c2ccc3c(c2)C(=O)NC3=O)o1)C(=O)O | 54.7% (active)
O=c1c2ccccc2ncn1CCCCOc1ccccc1F | 52.4% (active)
Cc1ccccc1-n1c(SCC(=O)Nc2ccc(C(N)=O)cc2)nnc1-c1ccncc1 | 24.8% (inactive)
COCCn1nnnc1C(c1ccc(F)cc1)N1CCN(c2ccccc2OC)CC1 (stereo not drawn) | -3.53% (inactive)
Cc1cncn(CC(=O)NCCOc2ccccc2)c1=O | -1.97% (inactive)
CCN(CC)CCN(CC)Cc1c(F)cccc1F | 6.2% (inactive)
C=CCc1cc(C)ccc1OCCCn1ccnc1 | 64.5% (active)
